The list is not random: actives were taken first. Their share in the collection is about 19%.
BCR signal inh – blocks chronic active B-cell receptor signaling; Potency, µM (highest dose often 46.1 µM), hits mostly inhibitors; 340,000 compounds, 0.05% hits; ABC-DLBCL IkBa-CBG/CBR reporter, luminescence ratio, 4 h; active = well fitted inhibition curve with a large enough effect in the signal ratio, with a control signal flat, not every such curve was filed as active; inconclusive = small, poorly fitted or top-dose-only effect, or effect the other way, or a change in a side signal; the % refers to the signal ratio
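Concentration-response series (up to 46 uM) were applied to TMD8 dual-reporter cells for 4 h at 37C with doxycycline. Green/red ratio, after filter-overlap correction, defined %Activity; red signal alone was normalised to basal cells and zero luminescence.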
DT40 TDP1 no CPT – qHTS for Inhibitors of human tyrosyl-DNA phosphodiesterase 1 (TDP1): qHTS in cells in absence of CPT | Potency, µM (highest dose often 46.2 µM), most hits filed as inhibitors | 420,000 compounds, 15% hits | DT40 Tdp1-/- hTDP1 cells, no CPT, ATP luminescence, 48 h; note: nearly all actives have a fitted effect of over 55% in size
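Growth kinetics read by CellTiter-Glo luminescence after ≥48 hr at 37 °C. Cells: DT40 Tdp1-/- stably carrying human TDP1, 400 per well, compound exposure in the absence of CPT (DMSO vehicle).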
IL1B secr inh – inflammasome signaling inhibition, IL-1 beta readout; THP-1 LPS/ATP IL-1B secretion, AlphaLISA, 16 h; stronger effect = lower value; activity change, % at 57.5 µM; 360,000 compounds, 4.7% hits; AID 743279; in the data active = activity change below about -50%; inconclusive = mostly about -30% to -49%
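THP-1 cells pretreated 1 hr with compounds (up to 57.5 uM final), then stimulated with LPS (250 ng/mL final) plus ATP (1.25 mM final); secreted IL-1B measured by AlphaLISA after 16 hr, decreased signal indicating inhibition.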
DT40 TDP1 CPT – growth inhibition of DT40 Tdp1-/-;hTDP1 cells with camptothecin (screen for TDP1 inhibitors) | chicken DT40 Tdp1-/-;hTDP1 cells + 20 nM CPT, ATP luminescence, 48 h | AID 686979 | 420,000 compounds, 12% hits | Potency, µM (series often up to 46.2 µM), most hits filed as inhibitors; note: nearly all actives have a fitted effect of over 55% in size
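Chicken DT40 Tdp1-/- cells stably complemented with human TDP1 were seeded at 400 cells/well in medium containing 20 nM camptothecin, exposed to pin-transferred compounds, and grown at 37 °C for at least 48 hr. Viability was read as ATP luminescence.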
MCF10A rerep – inducers of DNA re-replication in MCF 10A breast cells; MCF 10A DNA re-replication, Hoechst nuclear intensity, 48 h; Potency, µM (highest dose often 46.1 µM), actives largely listed as activators; 350,000 compounds, 2.9% hits; note: nearly all actives have a fitted effect of over 50% in size
SW480 rerep – DNA re-replication induction in SW480 cells; 340,000 compounds, 1.8% hits; Potency, µM (doses to about 46.1 µM), most hits filed as activators; SW480 DNA re-replication, Hoechst DNA content imaging, 48 h; note: nearly all actives have a fitted effect of over 55% in size
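DNA re-replication was detected as more nuclei of elevated Hoechst intensity after 48 hr exposure to compound (23 nL pinned per well of 250 cells).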
Large screens that a line does not name were inactive. Unless noted, calls come from the whole dose curve; as a rule, active = well fitted curve in the direction sought with a large enough effect; inconclusive = small, poorly fitted or top-dose-only effect, or another doubt; inactive = no such curve, though single readings can be large; an effect the other way counts as inactive or inconclusive.

Cc1noc(C)c1-c1ccc(C(=O)NCc2cccnc2)c2occc12	DT40 TDP1 no CPT 18µM, DT40 TDP1 CPT 13µM (no result: BCR signal inh, MCF10A rerep, SW480 rerep)
NC(=O)c1c(/N=C/c2cccs2)sc2c1CCCC2	DT40 TDP1 no CPT 3.7µM, DT40 TDP1 CPT 3.7µM, MCF10A rerep inconclusive
FC(F)(F)c1ccc(C2[C@H]3CN(Cc4ccc(-c5ccccc5)cc4)[C@H](c4ccccc4)C34CC2(c2ccccc2)C4)cc1 (stereo partly drawn)	BCR signal inh inconclusive, DT40 TDP1 no CPT inconclusive, DT40 TDP1 CPT inconclusive
CC(N)C(=O)NC(C(=O)N1CCCC1C(=O)NC(c1ccccc1)c1ccccc1)C(C)C (stereo not drawn)	DT40 TDP1 CPT inconclusive
COc1ccc(N(CC(=O)NCCSCc2ccc(Cl)cc2)S(C)(=O)=O)cc1Cl	DT40 TDP1 no CPT inconclusive, DT40 TDP1 CPT inconclusive
COCCN(C(=O)c1ccc(C)o1)c1c(N)n(CC(C)C)c(=O)[nH]c1=O	BCR signal inh inconclusive
O=C(NCc1ccccc1F)C1CCN(C(=O)NCc2ccccc2)CC1	none
CN1CCN(C(=O)C[C@@H]2CC[C@@H]3[C@H](COC[C@@H](O)CN3Cc3cccc(Cl)c3)O2)CC1	none (no result: BCR signal inh, MCF10A rerep, SW480 rerep)
Cc1nn(-c2ccccn2)c2c1C(=O)CC(C)(C)C2Br (stereo not drawn)	DT40 TDP1 no CPT inconclusive, DT40 TDP1 CPT 16µM
Cc1ccc(Cn2c(C(=O)O)c(CNC3CCCCCC3)c3ccc(C)cc32)cc1	none (no result: BCR signal inh, IL1B secr inh, MCF10A rerep, SW480 rerep)
COc1ccccc1C(=O)NC(=O)COC(=O)CNC(=O)c1ccc(Cl)c([N+](=O)[O-])c1	none
Cc1cc(C)c(S(=O)(=O)NCC(c2ccc(N(C)C)cc2)N2CCc3ccccc32)c(C)c1 (stereo not drawn)	DT40 TDP1 no CPT inconclusive, DT40 TDP1 CPT 18µM (no result: BCR signal inh, IL1B secr inh, MCF10A rerep, SW480 rerep)
Cc1ccc(C)c(N2CCN(C(=S)Nc3ccc4nc(N5CCOCC5)cc(C)c4c3)CC2)c1	BCR signal inh inconclusive, DT40 TDP1 no CPT inconclusive, MCF10A rerep 16.4µM, SW480 rerep inconclusive
CN(C)CCC(=O)c1ccc(F)cc1	DT40 TDP1 no CPT 4.6µM, DT40 TDP1 CPT 5.2µM, MCF10A rerep inconclusive, SW480 rerep inconclusive
CCN(CC)S(=O)(=O)c1ccc(NC(=O)C2c3ccccc3Oc3ccccc32)cc1	BCR signal inh inconclusive, DT40 TDP1 no CPT 16µM, DT40 TDP1 CPT 23µM
O=C(CSc1nnc(CCCO)n1-c1ccccc1)Nc1nccs1	none
CC1(C)Cc2c(c(N3CCOCC3)nc3sc(C(=O)Nc4ccccc4)c(N)c23)CO1	DT40 TDP1 no CPT inconclusive, DT40 TDP1 CPT inconclusive
COC(=O)C(C)Sc1nc2c(cnn2-c2ccc(Cl)cc2)c(=O)[nH]1 (stereo not drawn)	none
O=C(COc1ccc(Cl)cc1)Nc1cc(S(=O)(=O)N2CCCCC2)ccc1N1CCCCC1	DT40 TDP1 no CPT 10.3µM, DT40 TDP1 CPT 2.91µM
O=S(=O)(c1cc(F)ccc1F)N1CCN(c2ncnc3ccccc23)CC1	BCR signal inh inconclusive, DT40 TDP1 no CPT 2.1µM, DT40 TDP1 CPT 2.3µM, MCF10A rerep 5.8µM, SW480 rerep 18µM
CCSc1nnc(Cn2c(=O)sc3ccccc32)n1C	DT40 TDP1 CPT 13µM
Cc1sc2nc(COC(=O)c3ccc(O)cc3)[nH]c(=O)c2c1C	BCR signal inh inconclusive, DT40 TDP1 no CPT 18µM, DT40 TDP1 CPT inconclusive
N#Cc1ccc(C23CC4(C2)[C@H](CN(Cc2ccc(-c5ccccc5)cc2)[C@@H]4c2ccccc2)C3c2ccc(C(F)(F)F)cc2)cc1 (stereo partly drawn)	DT40 TDP1 no CPT inconclusive, DT40 TDP1 CPT 16µM
O=C1[C@H](Oc2ccccc2)[C@@H](c2ccccc2)N1c1ccncc1	BCR signal inh inconclusive, DT40 TDP1 no CPT 23µM, IL1B secr inh -104, DT40 TDP1 CPT inconclusive, MCF10A rerep inconclusive, SW480 rerep inconclusive
O=S(=O)(NCC(c1ccco1)N1CCc2ccccc21)c1ccccc1 (stereo not drawn)	DT40 TDP1 no CPT 18µM, DT40 TDP1 CPT 23µM
O=C(CCCCn1c(=O)c2ccccc2n(Cc2ccc(F)cc2)c1=O)NCc1ccco1	DT40 TDP1 no CPT 15µM, DT40 TDP1 CPT 16µM, MCF10A rerep 18µM, SW480 rerep inconclusive
O=C1N(Cc2cccc(Cl)c2)C[C@@H]2C[C@@H](c3cccn3-c3cccnc3)N3CCC[C@@]123	DT40 TDP1 no CPT 20.6µM, IL1B secr inh -56.4, DT40 TDP1 CPT inconclusive, MCF10A rerep inconclusive
Cc1noc(C)c1-c1cncnc1N1CCN(C)CC1	none (no result: BCR signal inh, IL1B secr inh, MCF10A rerep, SW480 rerep)
CSc1ccccc1OCc1cc(C(=O)N2CCN3CCCC3C2)no1 (stereo not drawn)	MCF10A rerep inconclusive
CC(CC(=O)Nc1ncc([N+](=O)[O-])s1)c1ccccc1 (stereo not drawn)	BCR signal inh inconclusive, DT40 TDP1 no CPT inconclusive, IL1B secr inh -63, DT40 TDP1 CPT inconclusive
Cc1cccc(OCC(=O)Nc2ccc(-c3nc4cc(C)ccc4o3)c(O)c2)c1	DT40 TDP1 no CPT inconclusive, DT40 TDP1 CPT 15µM (no result: BCR signal inh, IL1B secr inh, MCF10A rerep, SW480 rerep)
CCCCCCSc1ccc([C@H]2N[C@@](CC(C)C)(C(=O)OC)[C@H]3C(=O)N(C)C(=O)[C@@H]23)cc1	BCR signal inh inconclusive, DT40 TDP1 no CPT inconclusive, IL1B secr inh inconclusive, DT40 TDP1 CPT inconclusive
Cc1ccc(N2CC(NC(=O)CCc3ccccc3)CC2=O)cc1C (stereo not drawn)	none (no result: IL1B secr inh, MCF10A rerep, SW480 rerep)
COc1cnc(-c2ccccn2)nc1Oc1c(C)cccc1C	DT40 TDP1 no CPT 3.3µM, DT40 TDP1 CPT 3.3µM, MCF10A rerep inconclusive, SW480 rerep inconclusive
O=C(c1cc(-c2ccccc2)nc2ccccc12)N1CCCc2ccccc21	DT40 TDP1 no CPT 23.1µM, DT40 TDP1 CPT inconclusive, SW480 rerep inconclusive
CCc1ccc(CNC(=O)C2CCCN(S(=O)(=O)N(CC)c3ccccc3)C2)cc1 (stereo not drawn)	BCR signal inh inconclusive, DT40 TDP1 no CPT inconclusive, DT40 TDP1 CPT inconclusive, MCF10A rerep inconclusive
CCNC(=S)N1CCC(n2cnc3ccccc32)CC1	none
Cc1cc(C)c2[nH]c(=O)c(C(c3nnnn3CC3CCCO3)N3CCC(C)CC3)cc2c1 (stereo not drawn)	DT40 TDP1 no CPT inconclusive, DT40 TDP1 CPT inconclusive, SW480 rerep inconclusive

Screening data deposited in PubChem by National Center for Advancing Translational Sciences (NCATS).
